Dicer processing – inhibitors of human Dicer processing of pre-microRNA | Q9UPY3 | cat-ELCCA pre-miR-21 Dicer processing, chemiluminescence; active compounds read high | z-score at 25 µM | hit rate 6% among 47,000; in the data active = z-score above about 3, passing the limit was not always enough;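 also: higher signal means more uncleaved substrate so more Dicer inhibition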
Large screens that a line does not name were inactive. This excerpt belongs to a sample that is enriched for hits.

COc1ccc(-c2nc(N(C)c3ccccc3)[nH]c(=O)c2C#N)cc1	none
CC1CC(C)(C)N(C(=O)Nc2cccc(Cl)c2)c2ccccc21 (configuration not stated)	Dicer processing 6.6
Cn1c(=O)c(C(=O)NCc2ccccn2)c(O)c2ccccc21	Dicer processing 10
C=CCOC(=O)C1=C(C)NC2=C(C(=O)CC(C)(C)C2)C1c1ccc(O)c(OC)c1 (configuration not stated)	none
O=C(c1ccc(Cl)cc1Cl)n1nccc1-c1ccc(-c2ccc(F)cc2F)o1	none
COc1ccc(-c2[nH]ncc2/C=C/c2cc(C(F)(F)F)[nH]c(=O)n2)cc1	none
S=C(Nc1ccccc1Cl)N1CCOC1c1c[nH]c2ccccc12 (configuration not stated)	none
Nc1nc(SCC(=O)NCCCO)nc2sc3c(c12)CCCC3	none
COc1ccc(C2/C(=C(\O)c3ccc(F)cc3)C(=O)C(=O)N2Cc2cccnc2)cc1OC (configuration not stated)	none
CCC(C)c1ccc(NCN2C(=O)c3ccccc3C2=O)cc1 (configuration not stated)	Dicer processing 3.1
Clc1ccc2nc(NC3=NCN(Cc4ccccc4)CN3)oc2c1	none
CC(=O)Oc1ccc2oc(=O)sc2c1	none
O=C(c1oc2ccccc2c1-n1cccc1)C1CC1	none
Cc1ccc(C(=O)Nc2cnc3c(C)cccn3c2=O)cc1	none
FC(F)(F)c1cccc(NC(=S)Nc2ccccc2C(F)(F)F)c1	none
CCN(CC)CCCNc1nc(-c2ccc(Cl)cc2)nc2ccccc12	none
S=C(Nc1cccc(Cl)c1)N1CCc2ccccc2C1	none
COc1ccc(C2N3CC4(C)CN2CC(C)(C3)C4)cc1OC (configuration not stated)	none
O=S(=O)(c1cc(C(F)(F)F)cc(C(F)(F)F)c1)N1CCc2c([nH]c3ccccc23)C1C(F)(F)F (configuration not stated)	Dicer processing 3.5
Cn1c(=O)c2c(nc(NCCO)n2CCCc2ccccc2)n(C)c1=O	none
CC(C)(C)C(=O)Nc1ncccc1C(=O)O	none
FC(F)(F)c1ccc(C2=NCCO2)cc1	Dicer processing 4.75
CC(C)(C)n1cnc2cc(NCc3ccco3)ccc21	none
CCCC1SC2=NC(C)=C(C(=O)OCC)C(c3ccccc3)N2C1=O (configuration not stated)	none
CCS(=O)(=O)c1ccc(O)c(NC(=O)COCC(=O)O)c1	none
CCOC(=O)c1noc(C)c1-c1csc(N/N=C/c2ccccc2)n1	none
CN(C)S(=O)(=O)c1cc(C(=O)O)c(N2CCOCC2)cc1Cl	none
O=c1[nH]nc(Sc2ncc([N+](=O)[O-])s2)n1-c1ccc(OCc2ccccc2)cc1	none
Cc1nc(Cc2c(Cl)cccc2Cl)[nH]c(=O)c1Cl	none
COc1ccc(O)c(C2=NN3C(C2)c2cccc(OC)c2OC3c2ccc(F)cc2)c1 (configuration not stated)	none
Cc1ccc(S(=O)(=O)N(C(=O)C(C)C)c2ccc3oc(=O)sc3c2)cc1	none
N#C/C(=C\NCc1ccco1)S(=O)(=O)c1ccc(Cl)cc1	none
O=C(Nc1ccc(N2CCOCC2)cc1)c1ccc(Oc2cc(Cl)cc(Cl)c2)o1	none
CCOC(=O)c1sc2sc(C(=O)c3cccc([N+](=O)[O-])c3)c(C)c2c1C	none
c1ccc2c(c1)CCN2Cn1nnc2ccccc21	Dicer processing 4.4
O=C1OC(c2cccnc2Oc2ccc(Cl)cc2)=N/C1=C\c1ccc(C(F)(F)F)cc1	none
CCOC(=O)CN1C(=O)C(O)(CC(=O)c2cccs2)c2ccccc21 (configuration not stated)	none
Cn1c(=O)c2c(nc(NCCCO)n2Cc2ccc(Cl)cc2)n(C)c1=O	Dicer processing 3.6
CC(C)(CC(=O)O)C(CCC(=O)O)C(=O)O (configuration not stated)	none
COC(=O)C1=C(C)NC2=C(C(=O)c3ccccc32)C1c1ccc(OCC(=O)O)cc1 (configuration not stated)	none
Cn1ccnc1SCC(=O)N1CCCC1	Dicer processing 4.5
COC(=O)c1sccc1NC(=O)CC1C(=O)NCCN1S(=O)(=O)c1cccs1 (configuration not stated)	none
CC(C)(C)OC(=O)N1CCCC[C@@H]1C(=O)O	none
O=C(/C=C/C(=O)Oc1ccc(Cl)cc1Cl)Oc1ccc(Cl)cc1Cl	Dicer processing 3.7
O=C(O)c1cc(-c2cccc(Br)c2)nc2cc(C(F)(F)F)cc(C(F)(F)F)c12	none
NS(=O)(=O)c1ccc(Cl)cc1Sc1ccccc1C(=O)O	none
CCOc1ccccc1NC(=O)Nc1ccc(OC)nc1	Dicer processing 3.84
Oc1ccc(Cl)cc1-c1csnn1	none
O=[N+]([O-])c1cc(Cl)ccc1S(=O)(=O)c1ccccc1	none
O=C1CC(c2cccc3ccccc23)Sc2nc(-c3ccccc3)nn21 (configuration not stated)	Dicer processing 4.4
CCOC(=O)c1cnc(C(F)(F)F)nc1Sc1n[nH]c(-c2cc(Cl)cc(Cl)c2)n1	none
Nc1ncnc2c1nc(N1CCCCC1)n2[C@H]1O[C@@H](CO)[C@H](O)[C@@H]1O	none
COc1cc(OC)cc(-c2nc3n(n2)C(c2cccc(OC)c2OC)C2=C(CC(C)(C)CC2=O)N3)c1 (configuration not stated)	none
COc1ccc(C2CC(=O)C3=C(C2)NC(C)=C(C(=O)OCC(C)C)C3c2ccc(O)c(OC)c2)cc1 (configuration not stated)	none
Cc1cc(C(C)(C)C)ccc1NC(=O)CCC(=O)O	none
CCS(=O)(=O)N1CCN(c2nc(-c3ccccc3)ns2)CC1	none

Source: PubChem
